We go through 40 compounds from PubChem BioAssay (NCATS).

Inconclusive results are not listed. Unmarked numbers belong to inactive results. Calls of active or inactive are those of the source. The call rests on the fitted dose curve. Starred links: 1 amine or outer side, 2 acyl side, 3 side chain; linkers in the order of their positions; H or OH if unused. Positions of bridges follow the written chain, without caps; N, C: chain ends. Non-standard residues stand in square brackets, D forms with d. Residues, ends and D or L forms follow the SMILES beside them. ξ: configuration not given here. Phe(3R-OH) = O=C([C@@H](N[*:1])[C@H](O[*:3])c1ccccc1)[*:2]; NMeTrp(4-OMe) = CN[C@@H](Cc1c[nH]c2cccc(OC)c12)C(=O)O; ξThr(3R)(O-yl) = C[C@@H](O[*:3])C(N[*:1])C(=O)[*:2]; NMeThr(3ξ) = CN[C@H](C(=O)O)C(C)O; NMeL = CN[C@@H](CC(C)C)C(=O)O; NMeV = CN[C@H](C(=O)O)C(C)C; ξIle = CC[C@H](C)C(N)C(=O)O; ξV = CC(C)C(N)C(=O)O

The nature of this test: qHTS for inhibitors of Rabies Virus screened against the NCATS CANVASS Library (AID 1347402). Further: 0% is about no effect. The following applies: Rabies virus infection cell assay; series mostly up to 45.9 µM; activity change, negative = inhibition: at the top concentration.
For the compound `CC[C@@H](c1cc(OC)c(OC)cc1OC)[C@H](C)[C@@H](/C(C)=C/c1cc(OC)c(OC)cc1OC)c1cc(OC)c(OC)cc1OC`, the outcome was inactive.
With `CCC(C)=C1OC(=O)[C@H](C)[C@H](O)[C@H](Cc2cccnc2)NC(=O)C(NC(=O)c2ncccc2O)C(C)OC1=O` (stereo not given in full), the “activity change, negative = inhibition” value is -2.69%.
Consider `C=C(C)CC[C@H](Cc1c(O)cc(O)c2c1O[C@H](c1ccc(O)cc1O)CC2=O)C(=C)C`, for which the “activity change, negative = inhibition” value was -32.2%.
The same measure, in the same setting: with `COc1cc(C2OCC3C(c4ccc(O)c(OC)c4)OCC23)ccc1O` (stereo not given) the figure was 3.04% [at 9.14 µM].
Same read-out and setting: with `CC[C@H](C)C(NC(=O)[C@@H](NC)C(C)C)C(=O)NC1C(=O)N(C)[C@@H](C(C)O)C(=O)N[C@@H](C(C)C)C(=O)N(C)[C@@H](CC(C)C)C(=O)NC(C(C)C)C(=O)N(C)[C@@H](C(C)C)C(=O)N(C)[C@@H](Cc2c[nH]c3cccc(OC)c23)C(=O)N[C@@H](C(C)C)C(=O)N[C@@H]([C@H](O)c2ccccc2)C(=O)N[C@@H](C(C)C)C(=O)O[C@@H]1C` (stereo partly drawn) (H-[NMeV][ξIle][ξThr(3R)(O-yl)][NMeThr(3ξ)]V[NMeL][ξV][NMeV][NMeTrp(4-OMe)]V[Phe(3R-OH)]V; ester 3-C) the figure was 51.2%.
Still for that read-out and setting: for `C=C[C@@]1(C)CC[C@@H]([C@H](C)C(=O)/C=C/C(C)(C)O)O1` the value was -16.7%.
In the case of `C/C(=C\[C@@H](C)CC/C=C/CC/C=C/C(=O)O)[C@H](O)[C@H](C)C(=O)CCCC1CC(=O)NC(=O)C1`, the “activity change, negative = inhibition” value was 5.03%.
Same read-out and setting: with `C[C@@H]1C(=O)[C@]23CC[C@H]1C[C@]21O[C@H]2C(C)(C)C=CC(=O)[C@@]23COC1=O` the figure was -23.8%; with `C=C[C@]1(C)CC[C@@H]([C@H](C)C(=O)/C=C/C(C)(C)O)O1`, -10.2%.
Still for that read-out and setting: with `CO[C@@H]1[C@H](O)[C@@H](C)O[C@@H](OC[C@@H]2C(C)OC(=O)/C=C/[C@H](C)C(O[C@@H]3O[C@H](C)CC4(OC(=O)O[C@@H]4C)C3O)[C@@H](C)CC(C)C(=O)CC[C@H]3OC23)[C@@H]1OC` (stereo not given in full) the figure was -1.19%.
On the same count and under the same terms, for `C/C(=C\[C@H](C)C(=O)CCCC1CC(=O)NC(=O)C1)C(O)[C@@H](C)[C@H](O)C/C=C/CC/C=C/C(=O)O` (stereo not given in full) the value was 21.1%; for `C=CC(C)(C)C(=O)[C@@H](C)[C@@H]1CC[C@@](C)(C=C)O1`, 11.4%.
On to `Cc1cc(O)cc2c1C(=O)c1c(O)cc(O)cc1C2=O`, for which the “activity change, negative = inhibition” value is 4.13%.
Still for that read-out and setting: for `COC1C(C)OC(OCC23C[C@@H]4[C@H](C)CC[C@H]4C4(C=O)CC2C=C(C(C)C)C34C(=O)O)[C@@H](O)[C@H]1O` (stereo not given in full) the value was 2.68%; for `CN1C(=O)C2C(N=CN2C)N(C)C1=O` (stereo not given), -27.5%; for `C[C@@H]1C[C@H]2C[C@]3(CCCCN3C)[C@@H]3C[C@H]2[C@H](C1)N(C)C3`, -24.5%.
On the same count and under the same terms, with `C=C1C[C@@]23C=CC(=O)[C@@](C)(CCCC(C)C(=O)O)[C@@H]2C[C@@H]1CC3` (stereo not given in full) the figure was -9.66%.
On the same count and under the same terms, for `C[C@@]12CCC[C@@](C)(C(=O)O)[C@H]1CC[C@@]13C[C@@H](CC[C@H]12)[C@](C)(O)C3` the value was -1.37%; for `CC(C)=CCCC(C)(O)[C@H]1CC=C(C)C(O)C1` (stereo not given in full), 0.373%.
As for `C[C@H](CCC(O)C(C)(O)CO)[C@@]1(O)CC[C@@]2(C)C3=C(CC[C@@]21C)[C@@]1(C)CCC(OC(=O)CCC(=O)O)C(C)(C)[C@@H]1CC3` (stereo not given in full), the “activity change, negative = inhibition” value is -25.6%.
On the same count and under the same terms, with `CC(C)[C@]12CC[C@@]3(C)[C@H](C)CC[C@H](O)[C@@]3(CC1)c1cc3c(cc12)[nH]c1ccccc13` the figure was -5.28%; with `COc1ccc([C@@H]2CC(=O)c3c(cc(O)c(C/C=C(\C)CCC=C(C)C)c3O)O2)cc1`, -26.8% [at 9.14 µM]; with `O=c1cc(-c2ccc(O)cc2)oc2c([C@@H]3OC(CO)[C@H](O)[C@@H](O)[C@H]3O)c(O)cc(O)c12` (stereo not given in full), 9.44%.
Still for that read-out and setting: with `COC1C(O)C(OC(N)=O)C(Oc2ccc3c(O)c(NC(=O)c4ccc(O)c(CC=C(C)C)c4)c(=O)oc3c2C)OC1(C)C` (stereo not given) the figure was 5.89%; with `C/C(=C\[C@@H](C)CC/C=C/CC/C=C/C(=O)O)[C@@H](O)[C@H](C)C(=O)CCCC1CC(=O)NC(=O)C1`, -3.87%; with `C[C@@H](CCC[C@]1(C)C(=O)C=C[C@]23C[C@H]4C[C@H](O[C@@]4(C)C2)C31)C(=O)N[C@@H](CO)C(=O)O` (stereo not given in full), 15.6%.
`COc1ccc([C@@H]2c3cc4c(cc3C(=O)C(C)C2C)OCO4)cc1OC` (stereo not given in full): the “activity change, negative = inhibition” value was -12.4%.
Same read-out and setting: for `CC(=O)[C@@H]1[C@@H](O)C[C@H]2[C@]3(C)CC[C@H]4C(C)(C)CCC[C@]4(CO)[C@H]3C[C@H]3OC(=O)[C@@H]1[C@@]32C` the value was -19%.
As to `CC1=C(C)C(=O)OC(C(C)C2(O)CCC3C4C5OC5C5(O)CC=CC(=O)C5(C)C4CCC32C)C1` (stereo not given), the “activity change, negative = inhibition” value is -2.28%.
Still for that read-out and setting: for `COc1cc2c(c(O)c1O)C(=O)c1c(coc1C)C2=O` the value was -13.2%.
For the compound `COc1ccc2oc3c(OC)c(OC)c(OC)c(OC)c3c(=O)c2c1`, the activity change, negative = inhibition is -7.41% [at 9.14 µM].
Still for that read-out and setting: with `COc1cc(O)c2c3c(c(O)cc(C)c13)C(=O)OC2` the figure was -1.84%; with `COc1cc(/C=C2/C(=O)N(c3ccc(O)cc3C(=O)O)[C@H](c3ccc(O)c(OC)c3)C2C(=O)Nc2ccc(O)cc2C(=O)O)ccc1O` (stereo not given in full), -23.1%; with `C=C[C@]1(C)CC[C@@H]([C@H](C)C(=O)/C=C/C(C)C)O1`, -3.71%.
The same measure, in the same setting: with `CCCCCCCCCCCCCCCC(=O)OC/C=C(\C)CCCC(C)CC(C)C(C)C` (stereo not given) the figure was 26.9%.
With `CC[C@@H]1C[C@@]2(CC)OC(=O)[C@@]3(CC)[C@H](CC)[C@@H]1[C@@H]23`, the “activity change, negative = inhibition” value is -2.6%.
The same measure, in the same setting: for `O=C(O)[C@@]12CO[C@@]3(O)C4CCN(CC[C@H]31)[C@H]4c1c2[nH]c2ccccc12` the value was -8.87%.
Regarding `C1=C2CCCN[C@@H]2[C@@H]2CCN3CCCC[C@@H]3[C@H](C1)C2`, the “activity change, negative = inhibition” value is -19.2%.
On the same count and under the same terms, for `CNc1ccc(Cl)cc1C(=O)OC[C@]1(C)[C@H]2CC[C@]3(C)[C@@H](C[C@@H](OC)[C@H](C)[C@H]3C3=C(O)C(=O)OC3O)[C@]2(C)CC[C@H]1O` (stereo not given in full) the value was -5.13%.
Still for that read-out and setting: for `C/C(=C\CC/C(C)=C/CC[C@]1(C)CCc2cc(O)cc(C)c2O1)CC/C=C(\C)C(=O)O` the value was -24.6%.
